# Experimental data published in PubChem BioAssay (Tox21).
# Inconclusive results are not listed. Unmarked numbers belong to inactive results. Active and inactive are the calls of the source. Calls follow the shape of the dose curve; as a rule, active = well fitted cell-killing curve with a large enough effect in the repeat runs; inconclusive = weak or mixed curves, or effect the other way; inactive = no such curve, though single readings can be large or run the other way.
# Assay: qHTS assay to identify small molecule antagonists of the retinoid-related orphan receptor gamma (ROR-gamma) signaling pathway - cell viability counter screen (AID 1159520); also: nearly all actives have a fitted effect of over 50% in size
# Conditions: Tet-on RORgamma CHO cells viability, ATP luminescence, 16 h; series mostly up to 92.4 µM; activity, negative = cytotoxicity: at the top concentration
# Text: U.S. Tox21 Program National Center for Advancing Translational Sciences [NCATS] NIH Chemical Genomics Center [NCGC] U.S. Environmental Protection Agency [EPA] National Institutes of Environmental Health Sciences [NIEHS] National Toxicology Program [NTP] U.S. Food and Drug Administration [FDA] Tox21 Assay Overview: Nuclear steroid hormone receptors are involved in many biological processes including inflammatory responses, cell proliferation, and apoptosis. Environmental factors or compounds disrupting these nuclear receptor pathways and gene expression may promote susceptibility to immunotoxicants and autoimmune diseases. One important group of these expression factors are the retinoid-related orphan receptors. To assess compounds that may interfere with the retinoid-related orphan receptor gamma (ROR-gamma) transcription factor, a cell-based luciferase assay was used. The CHO cell-based assay utilizes a TET-inducible ROR expression factor and ROR response element-LUC reporter gene. Reporter gene activity was induced using Doxycycline Hyclate and measured after 16 hr incubation. Tet-on ROR gamma CHO cells were used to screen against the Tox21 10K compound library for cytotoxicity by measuring the viability of the cells based on the quantitation of the ATP.
# Tox21 Assay Protocol Summary: Tet-on ROR gamma CHO cells were dispensed at 1,000 cells in 4 uL of culture medium per well into white wall/solid bottom 1536-well plates using a Multidrop Combi (Thermo Scientific, Waltham, MA) dispenser. Following incubation at 37 C and 5% CO2 for 4 hr, 23 nL of compounds dissolved in DMSO, positive controls or DMSO only were transferred by a Pintool station (Kalypsys, San Diego, CA) and after 2 hr incubation at 37 C, one ul of 1 uM (final concentration) of Doxycycline Hyclate was added to all the wells by using a Flying Reagent Dispenser (FRD) (Aurora Discovery, San Diego, CA). After 16 hr incubation at 37 C and 5% CO2, 5 uL of CellTiter-Glo reagent (Promega Corporation, Madison, WI) was added to each assay plate using FRD. After 30 min incubation at room temperature, luminescence was quantified on a ViewLux plate reader (Perkin Elmer, Waltham, MA).
# % is scaled to controls: 0 for no effect and ±100 for the full control effect; potency is read from the fitted curve at half-maximal effect.
Structure (SMILES),"activity, negative = cytotoxicity",Potency
CCCCNc1ccccc1,5.97%,–
CC(C)(O)Cc1ccccc1,10.2%,–
CCCCc1ccc(N)cc1,-4.52%,–
NC(=S)Nc1cccc2ccccc12,13.1% [at 8.39 µM],–
COC(=O)CCCCCCCCC(=O)OC,-14%,–
CN(C)N=Nc1ccccc1,6.69%,–
Nc1ncnc2c1ncn2Cc1c(F)cccc1Cl,4.71% [at 42.5 µM],–
CC1(C)SC(C)(C)SC(C)(C)S1,-0.398%,–
CC(O)CN(CCCN(C)C)CCCN(C)C (stereo not given),-0.89%,–
Cc1onc(-c2ccccc2)c1-c1ccc(S(N)(=O)=O)cc1,0.878% [at 42.5 µM],–
CC(C)(C)N(CCO)CCO,2.7%,–
CCCCCCCCN(C)CCCCCCCC,-0.233%,–
CO[Si](OC)(OC)OC,0.173%,–
c1cc(CN2CCCCC2)cc(OCCCNc2nc3ccccc3s2)c1,-6.52% [at 42.5 µM],–
C=CCOCC(O)CS(=O)(=O)O (stereo not given),-2.2%,–
O=C(O)c1ccccc1-c1ccc(C(F)(F)F)cc1,6.49% [at 42.5 µM],–
CCCCCOC(=O)Nc1nc(=O)n([C@@H]2O[C@H](C)[C@@H](O)[C@H]2O)cc1F,3.04% [at 42.5 µM],–
C=C(C)C(=O)NCCCN(C)C,-1.13%,–
CN(C)CCOC(c1ccc(Cl)cc1)c1ccccn1 (stereo not given),0.927% [at 42.5 µM],–
NC(=O)Nc1nc2ccccc2[nH]1,4.4%,–

Structure (SMILES),"activity, negative = cytotoxicity",Potency
CC(C)=CC(=O)O,11.9%,–
CCOC(=O)[C@H](CCc1ccccc1)N[C@@H](C)C(=O)N1CCC[C@H]1C(=O)O,5.28% [at 42.5 µM],–
CCN1CCN(c2cc3c(cc2F)c(=O)c(C(=O)O)cn3C2CC2)CC1,-1.48% [at 42.5 µM],–
COc1ccc2cc(C=O)ccc2c1,-1.57% [at 42.5 µM],–
O=C(O)/C=C/c1ccc(/C=C/C(=O)O)cc1,-11.4% [at 42.5 µM],–
CCCCCCCCCCCCI,-6.34%,–
COC[C@H](c1ccc(C(F)(F)F)cc1)N1CCN(C2(C)CCN(C(=O)c3c(C)ncnc3C)CC2)C[C@H]1C,-4.11% [at 42.5 µM],–
CCN(CC)S(=O)(=O)c1ccc(C(=O)O)cc1,0.845% [at 42.5 µM],–
C#CC(O)C(CC)CCCC (stereo not given),-9.27%,–
Cn1ccc2cc3c(cc21)CCN3C(=O)Nc1cccnc1,-0.672% [at 19 µM],–
C1CCCCCCCCCCC1,0.201% [at 19 µM],–
CCC(C)(C)C1CCC(OC)CC1 (stereo not given),–,48.6 µM (active)
CCn1c(=O)c2c(nc(/C=C/c3ccc(OC)c(OC)c3)n2C)n(CC)c1=O,-11% [at 42.5 µM],–
CC(C)CCCC(C)NCCC(C)C (stereo not given),2.22% [at 42.5 µM],–
[O-][N+](=Nc1ccccc1)c1ccccc1,0.894%,–
COc1cc(C)cc(O)c1,-22.6%,–
O=S(=O)(O)c1ccccc1O,13.9%,–
Nc1[nH]c(=O)ncc1F,5.67% [at 42.5 µM],–
CCCC(C)C(=O)O (stereo not given),-15.1%,–
N#CCN(CC#N)CCN(CC#N)CC#N,2.96%,–
